# Shown are actives, neighbours in structure and some others; about 12% of the full set was active somewhere.
# Sfp inh – inhibitors of Bacillus subtilis Sfp phosphopantetheinyl transferase; Potency, µM, without a hit: largest response in the series, negative = inhibition, most hits filed as inhibitors; Biochemical Sfp PPTase activity, qHTS; Q9F4F7; 310,000 compounds, 3.5% hits;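 further: the enzyme is Sfp with the accession as filed and its product quenches rhodamine fluorescence; 0% = enzyme reaction without inhibitor and -100% = no enzyme wells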
#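 With Hepes-Na pH 7.6 buffer containing 10 mM MgCl2, Sfp (15 nM) modified BHQ-2-YbbR (12.5 uM) using rhodamine-CoA (5 uM). Two reads 30 minutes apart at 525/598 nm yielded each well's rate.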
# BAZ2B block – BAZ2B (human) inhibition | AlphaScreen BAZ2B-H3K14Ac peptide displacement | Q9UIF8 | Potency, µM (titrated, usually from 114 µM), for inactives: at the highest dose activity change, negative = inhibition, actives largely listed as inhibitors | AID 504333 | 360,000 compounds, 4.4% hits; further: on the % scale 0 is the no-effect control and ±100 the full control effect; nearly all actives have a fitted effect of over 60% in size
#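 Inhibition is scored as reduced AlphaScreen emission. The BAZ2B/b-H3(5-23)K14Ac complex (50 nM each) in PBS pH 7.4, 0.01% Tween-20 meets compound (up to 110 uM) for 30 min at RT before bead addition.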
# JMJD2A Tudor inh – blocks the human JMJD2A Tudor domain | O75164 | AlphaScreen JMJD2A-Tudor / H3K4me3 peptide binding | Potency, µM (series often up to 114 µM), inactives show at the highest dose activity change, negative = inhibition, hits mostly inhibitors | 390,000 compounds, 4.4% hits | AID 504339; further: on the % scale 0 is the no-effect control and ±100 the full control effect; nearly all actives have a fitted effect of over 50% in size
# HP1b chromo inh – HP1-beta chromodomain-methylated histone interaction inhibition | AlphaScreen HP1-beta / biotin-H3K9me3 peptide binding | Potency, µM (doses to about 114 µM), without a hit: top-dose activity change, negative = inhibition, usual class: inhibitors | 390,000 compounds, 0.56% hits | AID 540317; further: nearly all actives have a fitted effect of over 70% in size
#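 Compound inhibition of the preformed complex between 50 nM HP1-beta and 50 nM biotinylated H3K9me3 peptide was read by AlphaScreen. Buffer was PBS pH 7.4 with 0.01% Tween-20. Incubations ran 30 min at room temperature, with 10 ug/mL donor/acceptor beads.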
# G9a block – blocks human histone lysine methyltransferase G9a; Q96KQ7; 350,000 compounds, 8.8% hits; Potency, µM (doses to about 102 µM), for the others: top-dose activity, negative = inhibition, actives largely listed as inhibitors; G9a H3K9 monomethylation, AlphaScreen, 2 h; further: on the % scale 0 is the no-effect control and ±100 the full control effect; nearly all actives have a fitted effect of over 75% in size
#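 Step 1: enzyme (final 20 nM) with compound, 15 min RT. Step 2: substrate peptide 500 nM and SAM 20 uM, 2 h RT. Step 3: anti-H3K9me1 antibody and AlphaScreen beads, 10 min, then plate read.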
# Numbers without * were called inactive; u = inconclusive; x = no result given; [ ] = remark or other dose. The call rests on the fitted dose curve; in most records, active means well fitted curve in the direction sought with a large enough effect; inconclusive means small, poorly fitted or top-dose-only effect, or another doubt; inactive means no such curve, though single readings can be large; an effect the other way counts as inactive or inconclusive. Potency means the concentration at half of the fitted maximal effect.
SMILES,Sfp inh,BAZ2B block,JMJD2A Tudor inh,HP1b chromo inh,G9a block
O=C(NCC1CCCO1)c1ccc(-c2ccccc2Cl)o1 (configuration not stated),x,-6.7%,1.4%,24.4%,-29.1%
Cc1nnsc1C(=O)Oc1ccc(Cl)cc1,x,7.3%,-2.6%,2.8%,12.6µM*
Cc1cc(/C=N/NC(=O)c2ccccc2F)c(C)n1-c1ccccc1,1.8%,-37.4%,-20.4%,-7.3%,50.1µM*
Cc1ccc(Nc2c(-c3ccsc3)nc3cccc(C)n23)cc1,x,u,50.1µM*,u,u
c1ccc(-c2cc(N3CCOCC3)nc3ccccc23)cc1,56.2µM*,50.1µM*,3.16µM*,8.7%,4.47µM*
Cc1ccc(/C=C/C(=O)c2c(C)cc(C)[nH]c2=O)cc1,6.2%,5.7%,-16.8%,-1.4%,-4.2%[59 µM]
COc1ccc(/C=N/NC(=O)c2nn(-c3ccc(Cl)cc3)c(=O)c3c(N)scc23)cc1,-27.2%,-32.4%,-26.1%,-15.5%,u
COc1ccc(NC2CCCN(C(=O)c3ccc(OC)o3)C2)cc1 (configuration not stated),-5.5%,u,-32.4%,7.6%,x
CCc1nnc2c(Nc3ccc(Br)c(C)c3)nc3ccccc3n12,x,4.4%,u,24.5%,u
CC(=O)c1cccc(NC(=S)NC(=O)Cc2ccc(Cl)cc2)c1,-2.8%,5.5%,-17.3%,28.0%,-6.8%
Cc1[nH]c2ccccc2c1/C=N/NC(=O)c1cccs1,-21.9%,u,u,14.3%,u
COc1cc(/C=C2/C(=O)NN(c3ccc(Cl)cc3)C2=O)cc(OC)c1O,-2.1%,35.5µM*,50.1µM*,u,u
N#C/C(=C\c1cccc(O)c1)C(=O)N1CCCCC1,6.0%,1.9%,-19.9%,33.7%,x
COc1cccc(NC(=O)C2CCN(c3nc4ccccc4nc3C(F)(F)F)CC2)c1,x,4.3%,4.2%,35.9%,-1.4%[59 µM]
CN(C)/C=C1\C(=O)Nc2ccccc21,9.7%,6.9%,-8.3%,27.6%,u
CCOc1ccc(-n2c(-c3ccc(OC)cc3)c[n+]3c2CCCCC3)cc1,17.7%,0.4%,-1.4%,20.1%,14.2%[59 µM]
Cc1cc(NC(=O)CSc2ccccn2)no1,8.0%,0.4%,-19.1%,34.5%,44.7µM*
CCOC(=O)COc1ccc([N+](=O)[O-])cc1-c1ccnc2cc(-c3ccc(Cl)cc3)nn12,x,-13.2%,-9.7%,8.1%,8.3%[59 µM]
CCOC(=O)c1sc(N2C(=O)c3oc4ccc(C)cc4c(=O)c3C2c2ccccc2F)nc1C (configuration not stated),x,1.7%,8.6%,36.3%,10.5%[59 µM]
COC(=O)c1c(C)[nH]c(O)c1C=Nc1ccc(C#N)cc1,44.7µM*,100µM*,u,17.2%,17.8µM*
CCn1c(SCC(=O)Nc2nccs2)nnc1-c1ccc(C)cc1,4.5%,1.7%,-20.3%,21.6%,20.2%[59 µM]
CCOC(=O)c1ccc(NC(=S)NNC(=O)C2(C)CC2(Cl)Cl)cc1 (configuration not stated),-5.6%,11.2%,-18.1%,-1.6%,10µM*
CC(=O)N1CCN(S(=O)(=O)c2cccc(C(=O)Nc3ccc(F)c(F)c3)c2)CC1,12.9%,1.1%,-1.4%,3.7%,-15.1%
COc1ccc(NC(=S)N2CCN(S(=O)(=O)c3ccccc3)CC2)cc1OC,0.4%,u,-19.4%,8.4%,x
COc1ccccc1N1CCN(C(CNS(=O)(=O)c2cccs2)c2cccnc2)CC1 (configuration not stated),1.0%,-6.0%,-33.3%,5.1%,50.1µM*
SMILES,Sfp inh,BAZ2B block,JMJD2A Tudor inh,HP1b chromo inh,G9a block
CCc1noc2nc(C)n(CC(=O)O)c(=O)c12,x,-6.4%,-7.9%,37.6%,-2.7%[59 µM]
O=[N+]([O-])c1ccc2nc(-c3ccccc3)[nH]c2c1,7.5%,-3.4%,-26.4%,-5.1%,20.0%[59 µM]
CN(Cc1ccccc1)c1oc(-c2ccco2)nc1C#N,-2.5%,44.7µM*,u,u,u
CC(C)OCc1ccc(C(=O)N2CCN(CC(=O)N3CCCC3)CC2)cc1,x,x,0.0%,26.6%,x
O=C(CCNS(=O)(=O)c1ccc(OC(F)(F)F)cc1)NCCc1c[nH]c2ccccc12,x,2.4%,-16.7%,9.5%,4.7%[59 µM]
CCc1cc(C(c2ccc(OC)c(OC)c2)N2CCOCC2)c(NC(=O)c2ccccc2)s1 (configuration not stated),4.6%,35.5µM*,50.1µM*,u,31.6µM*
O=c1oc2c(CN3CCOCC3)c(O)ccc2cc1-c1ccc(Cl)cc1,x,111.8%,26.3%,184.1%,30.9%[59 µM]
CCN(CC)c1ccc(NC2CC(=O)N(CCc3ccc(OC)cc3)C2=O)cc1 (configuration not stated),31.6µM*,35.5µM*,39.8µM*,u,u
Cc1ccc(NC(=O)COC(=O)Cn2cnc3ccccc32)cc1S(=O)(=O)N(C)C,3.6%,-32.4%,-13.8%,22.6%,50.1µM*
COc1ccc(Cn2c(-c3ccc(OC)cc3)n[nH]c2=S)cc1,-1.4%,-24.4%,u,4.9%[57 µM],2.82µM*
O=C(c1ccc(Cl)cc1)[C@@H]1[C@@H]2C(=O)N(c3ccccc3)C(=O)[C@@H]2C2c3ccccc3C=NN21 (some centres not stated),-11.7%,-11.5%,-32.0%,27.1%,20µM*
CCCCOc1ccc(-c2nc(SCC(N)=O)n[nH]2)cc1,10.3%,8.7%,-18.3%,24.2%,2.2%
CCOC(=O)c1c(NC(=O)C2COc3ccccc3O2)sc(C(C)=O)c1C (configuration not stated),4.6%,3.6%,-14.0%,-17.4%,50.1µM*
Cc1cccc(C)c1OCc1cc(=O)n2ccsc2n1,x,-10.7%,-8.3%,31.9%,4.6%[59 µM]
O=c1[nH]cnc2c1ncn2-c1ccc(N(CCO)CCO)cc1,x,x,-11.1%,28.6%,x
CCOC(=O)c1c(C)oc2nc(C)nc(NCC3CCN(Cc4ccc(C)cc4)CC3)c12,x,1.0%[57.1 µM],-21.0%,15.5%,-24.3%[59 µM]
CCOc1ccccc1N1C(=O)CC(Nc2ccc(N3CCOCC3)cc2)C1=O (configuration not stated),-12.8%,u,u,u,u
COc1ccc(N2CCN(C(CNS(=O)(=O)c3cc(F)ccc3F)c3cccnc3)CC2)cc1 (configuration not stated),9.0%,-38.0%,u,-23.0%,44.7µM*
